# Assay results: the supplement of paper PMC6555819
# Assays:
# Experiment in all cases: PBM binding z-score (relative to random genomic background probes); higher = stronger binding; sequences stand for … in GC…GCGATTGACAGCGTAGAATGAAGG
# [1] = system: FXR:RXRa (NR concentration 270 nM, RXRa partner concentration 90 nM)
# Method in brief: (§1)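 Custom Agilent 4×180K protein-binding microarrays carried double-stranded probes. Their 34-nt variable regions held direct-repeat seeds, single-nucleotide variants, half-site ablations and random human genomic background sequences. Arrays were incubated 1 h with ligand-free nuclear receptor dimers in PBS pH 7.4, 2% milk, 0.02% Triton X-100, 1 mM DTT, 0.2 mg/mL BSA and 0.4 mg/ml salmon testes DNA. Antibodies against each partner (one per run) detected binding, and scanned fluorescence was regression-normalized. Binding z-scores use random background probes as reference.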
# [2] = system: LXRa:RXRa (NR concentration 270 nM, RXRa partner concentration 90 nM)
# Method in brief: as §1
# [3] = system: LXRa homodimer (NR concentration 270 nM)
# Method in brief: as §1
# [4] = system: LXRb:RXRa (NR concentration 270 nM, RXRa partner concentration 90 nM)
# Method in brief: as §1
# [5] = system: LXRb homodimer (NR concentration 270 nM)
# Method in brief: as §1
# [6] = system: PPARa:RXRa (NR concentration 270 nM, RXRa partner concentration 90 nM)
# Method in brief: as §1
# [7] = system: PPARg:RXRa (NR concentration 180 nM, RXRa partner concentration 90 nM)
# Method in brief: as §1
# [8] = system: PPARg:RXRa 270nM:90nM, anti-RXR (NR concentration 270 nM, RXRa partner concentration 90 nM)
# Method in brief: as §1
# [9] = system: PPARg:RXRa 30nM:10nM, anti-RXR (NR concentration 30 nM, RXRa partner concentration 10 nM)
# Method in brief: as §1
# [10] = system: PPARg:RXRa 90nM:30nM, anti-RXR (NR concentration 90 nM, RXRa partner concentration 30 nM)
# Method in brief: as §1
Sequence,PBM binding z-score [1],PBM binding z-score [2],PBM binding z-score [3],PBM binding z-score [4],PBM binding z-score [5],PBM binding z-score [6],PBM binding z-score [7],PBM binding z-score [8],PBM binding z-score [9],PBM binding z-score [10]
TAAACAGGGTCAAAGGCCAGAGTACGAATGTCGA,7.35,5.57,0.675,4.69,1.48,6.49,9.15,8.05,6.91,8.47
TAGCCTAGTTCATGGGCCAGTATACCACGCGAAC,0.00503,0.504,-0.133,0.304,-0.689,0.867,0.6,0.24,-0.416,0.104
GCTTGCAGATCAAGGTTAAGAAAGACTAAGCTAA,-0.109,0.424,-0.386,0.358,-0.936,1.25,0.0724,0.872,0.0105,0.351
CAAACTAGGTCACAGAGGTCAAAGACCGTGCGTA,7.36,6.53,6.56,5.93,1.73,6.52,10.5,8.43,6.84,8.38
ACTAGTTGGCCAGCTGAGGTCACACACAATTCGG,2.99,2.85,1.49,3.25,-0.00517,3.54,1.55,1.67,0.296,1.05
GAATATAGGTAATACAAGGTGAAAGTCCGATTGT,1.61,2.61,0.76,1.01,0.0272,2.77,3.39,3,0.987,2
CCTGCTAGGTCAGTGGTCAGCTAAAGCAGCTCGC,0.953,0.472,-0.482,0.299,-0.638,1.39,1.53,2.58,0.178,1.59
CCTAGCTGGTCAGGAGGTCACACACCGGATATGA,3.53,3.73,1.44,3.21,0.171,4.14,2.84,3.59,1.08,2.74
CCTTACTGGTCACGAGGTTATAGCACGACGAGCG,1.49,1.46,0.682,1.36,0.455,2.04,1.77,1.97,-0.0752,1.04
AGACTGAGGTTACCAAAGATCAGGGAAACGCTTG,1.67,5.98,-0.277,3,-0.462,2.79,1.29,1.54,0.351,1.05
TCTTGAAGATCAAAGGTTAAGAAAGCCGAAGCCT,1.84,2.29,0.0814,2.16,-0.506,4.1,4.39,5.89,5.18,6.85
CGTCCAAGGTCGATGCTAGGTCAGTGAAAGCATT,1.61,1.91,-0.14,1.33,-0.866,1.81,-0.125,0.529,-0.65,-0.0604
TCTTGTAGATCAATCGAGGTTAAGAAAGTGCGCT,1.32,3.01,0.075,1.49,0.176,1.73,-0.311,1.51,2.7,2.4
GCGACTGGGGCAAAGCAGGTCACCATAAGGTTGG,0.839,1.93,-0.00602,1.53,-1.06,3.18,2.77,2.65,0.521,1.7
GCTCGGAGGACAAGGTCCGAGCTTTGTCCGTAGA,-0.694,-0.575,-1.02,-1.07,-1.61,-0.595,-1.19,-0.67,-1.34,-1.09
GCTTGTAGATCAAGGTTATGAAAGACTAAGCTAA,0.138,0.572,-0.505,0.452,-0.591,1.3,0.656,0.989,0.21,0.553
CGAACTAGGTTATCCAGGACAGTGAATACATTGA,0.556,0.403,0.239,0.204,-0.168,2.31,2.82,2.24,0.585,1.4
CGTCAAAGTTCACGGTAACGTAACAGAAAGCAGC,7.1,6.15,2.53,4.09,0.842,5.42,6.18,6.59,3.33,5.36
ATCTGTAGGTAACAAGTTCAGTGAAAGAGAGGAC,0.84,0.812,0.628,0.805,0.615,1.59,1.51,2.08,0.821,1.57
ACTAGCAGCCCAAGGGTCACTCAAGATTAGTCCG,2.27,2.63,0.353,2.75,-0.34,3.14,2.69,3.61,1.43,3.21
AGGATGAGGTTATACGTAGATCAGGGAAGAAAGT,2.42,1.94,0.445,2.03,0.715,2.62,1.16,1.11,0.501,0.724
TAGCCTGGGTCATTGGGCCAGTATAGTACGCATC,3.3,1.88,-0.677,1.36,-0.556,4.11,3.81,3.62,0.89,2.1
GCTATTAGTTGAAAGGGCAACCGGATGATTCTCG,0.785,0.839,0.362,0.759,-0.334,2.31,2.78,4.56,2.87,4.49
ATCTCTTGGTAAAGATAGTTCAGTGAATGCAAAT,0.445,0.78,0.577,0.693,0.423,0.553,0.212,0.257,0.185,0.285
CCTTATGGGTCACTGACAGGTTATAGCATTTGGA,3.95,3.45,0.192,2.96,-0.062,4.93,5.81,5.11,2.32,4.08

Sequence,PBM binding z-score [1],PBM binding z-score [2],PBM binding z-score [3],PBM binding z-score [4],PBM binding z-score [5],PBM binding z-score [6],PBM binding z-score [7],PBM binding z-score [8],PBM binding z-score [9],PBM binding z-score [10]
TCTGCTAGGTCAACGAAGGTCAGCTAATCTGCTA,4.67,5.5,2.58,3.81,0.162,4.32,3.83,4.05,2.3,3.7
ATATGTAGGTTAAGGGTCATTTAGGTTGGTTCGC,5.62,4.94,3.45,4.87,1.82,6.75,11.6,9.62,10.6,11
CTCGAAAGGTCGTGCTCAGGTGCGTATACCAAAC,4.69,3.72,0.109,2.86,-0.0235,4.57,1.84,3.16,0.473,2.05
ACAATGAGGTTATACGTAGATCAGGGAAGAAAGT,2.38,2.12,-0.0615,1.59,0.813,2.93,1.84,1.69,0.688,0.925
ATATGTAGGTTATCGGGTCATTTAGTTTGCGCAT,3.57,3.18,2.41,3.28,1.19,4.9,7.59,6.1,3.69,5.91
TCTAGCAGGCCAGAGGGTCACTTAAGAGGTACGG,1.18,0.809,-0.547,1.05,-1.09,2.4,1.58,2.96,2.13,2.57
CGTCCAAGGTCAGAGAGGTCAGTGAATGCCGAGT,6.03,5.21,3,4.19,0.123,4.72,3.4,4.41,0.873,3.2
AGAATGAGGTTACCAAAGAACAGGGAAACGCTTG,1.88,5.18,-0.214,2.35,-0.334,3.32,2.51,2.41,1.03,1.71
ATATGTAGGTTATGGGGTCATTCAGTTTGCGCAT,5.54,5.12,3.61,5.55,2.36,5.91,8.65,7.03,5.67,7.31
CAAACTAGATCACGAAAGGTCAAAGTCGAATGAC,5.13,5.95,5.88,5.7,2.42,5.61,4.16,5.04,2.26,3.98
ATCTCTAGGTAAGACTCAGTTCTGTGAAGAACGC,0.335,0.184,0.199,0.00724,0.696,0.118,-0.0876,-0.0102,-0.0402,-0.012
GCAGACTGGTGAAACGCAGGTAACTCAGGGTGGC,-0.987,-0.932,-0.841,-1.19,-1.45,-1.12,-0.00355,-0.98,-0.852,-1.12
CTCGAAAGGTCTTGCTCAGGTGAGTATACCAAAC,0.669,0.369,-0.371,0.506,-0.158,0.978,-0.115,0.563,-0.064,0.608
ATCGAGAGGTCGTGAGGTGAGTATACAGAAAGGC,3.73,2.94,0.117,2.25,0.0713,4.03,2.75,2.74,0.76,1.91
TCTCGGAGGACACGAAAGGACAGAGCTCGACATC,0.793,0.0695,-0.281,-0.358,-0.815,-0.148,0.542,0.751,1.85,1.34
TGAATGAGGTTATAAGTTCAGGGAACGTTGCAAA,2.81,2.69,0.29,1.88,-0.136,3.66,2.09,3.38,1.55,2.71
TCTTGTACATCAACAGGAGGTTAAGAAAGATCGA,0.517,1.37,0.452,1.13,0.442,1.16,0.195,1.36,3.01,1.9
TATACAGGGTCAAAGGACAGAGTACGAATGTCGA,7.39,6.09,2.79,4.85,2.96,6.24,7.83,6.55,4.83,5.84
AGAACGAGGGCTCGCTGAGTTGATAGCAGAGTAG,-0.628,-0.88,-0.835,-0.918,-1.31,-0.747,0.239,-0.824,-0.528,-0.552
GCTTACGGGTCAACGGTTATAGCATGAATAGAAT,5.44,3.55,-0.033,3.68,-0.198,5.55,6.07,5.8,3.19,5.2
ATATCTAGGTAACCAAGTTCAGTGAATGCCGAAC,0.636,0.866,0.932,0.565,0.434,2.98,4.48,3.23,1.23,2.32
CCCAGCAGGCCAATCTGGGTCACTCAAGGCTTGA,0.369,1.43,-0.513,0.944,-1.13,3.19,1.76,2.13,-0.161,1.13
CGTCCAAGGTCAGCAGGTCAGTGAAAGCGACGTG,5.62,4,0.313,3.11,-0.277,4.76,4.12,4.39,0.905,2.91
TCTCAGAGGACACGAAAGGTCAGAGCTCGACATC,3.13,4.15,3.56,3.12,0.409,3.52,1.66,3.01,3.08,2.85
